Of roughly 7,900 targets only a part is listed; those with a hit were picked by preference. About 0.6% of all pairs of compound and target were hits. A number with no mark means an inactive call.
What was measured:
Assay in all cases: log2 fold change, soluble protein after heating vs DMSO (PISA); higher = thermal stabilisation; K562 cells, 10 uM, 30 min; active = over 0.2 and 3.5 SD of the protein, either way, in both replicates (recomputed)
[1] = compound: CC[C@@H]1C(=O)N(C)c2cnc(Nc3ccc(C(=O)NC4CCN(C)CC4)cc3OC)nc2N1C1CCCC1
How it was run: (§1)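 K562 cells at 2×10^6 cells/mL were exposed to 10 μM compound for 30 min, then aliquots were heated for 3 min across 48°C-58°C, pooled, and extracted in PBS containing 0.5% NP-40 at 4°C. The supernatant after 21,000xg for 90 min was taken as soluble protein and measured by TMTpro 16plex LC-MS/MS with channel sums equalised. Thermal stability is reported relative to control samples, with values from duplicates. Fold changes are given on a log2 scale.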

volasertib = compound: CC[C@@H]1C(=O)N(C)c2cnc(Nc3ccc(C(=O)N[C@H]4CC[C@H](N5CCN(CC6CC6)CC5)CC4)cc3OC)nc2N1C(C)C [volasertib]
How it was run: as §1

[2] = compound: CC[C@H](C)N1C=C(C2=C(C=C(C=C21)C3=CN=C(C=C3)N4CCNCC4)C(=O)NCC5=C(C=C(NC5=O)C)C)C
How it was run: as §1

epoxomicin = compound: CC[C@H](C)[C@@H](C(=O)N[C@@H]([C@@H](C)O)C(=O)N[C@@H](CC(C)C)C(=O)[C@]1(CO1)C)NC(=O)[C@H]([C@@H](C)CC)N(C)C(=O)C [epoxomicin]
How it was run: as §1

[3] = compound: CCn1c(C(=O)N(C2CC2)C2CC2)cc2c3c(ncn3C)c(Nc3cc(C)n(C)n3)nc21
How it was run: as §1

[4] = compound: CCn1cc(-c2ccnc3[nH]c(-c4cccc(CN(C)C)c4)cc23)c(-c2ccc(NC(=O)N(C)C)cc2)n1
How it was run: as §1

[5] = compound: CN(C)CC(=O)Nc1ccc2[nH]c(=O)c3ccccc3c2c1
How it was run: as §1

rosiglitazone = compound: CN(CCOC1=CC=C(C=C1)C[C@H]2C(=O)NC(=O)S2)C3=CC=CC=N3 (racemic) [rosiglitazone]
How it was run: as §1

[6] = compound: CN1C2=C(C3=C1C(=O)N(N=C3)CC4=CC(=CC=C4)N)SC(=C2)S(=O)C
How it was run: as §1

[7] = compound: CN1CCC(CNc2ccc3ncc(-c4cccc(OC(F)(F)F)c4)n3n2)CC1
How it was run: as §1

Sequence of UniProt P18065 (P18065 whole entry, looked up): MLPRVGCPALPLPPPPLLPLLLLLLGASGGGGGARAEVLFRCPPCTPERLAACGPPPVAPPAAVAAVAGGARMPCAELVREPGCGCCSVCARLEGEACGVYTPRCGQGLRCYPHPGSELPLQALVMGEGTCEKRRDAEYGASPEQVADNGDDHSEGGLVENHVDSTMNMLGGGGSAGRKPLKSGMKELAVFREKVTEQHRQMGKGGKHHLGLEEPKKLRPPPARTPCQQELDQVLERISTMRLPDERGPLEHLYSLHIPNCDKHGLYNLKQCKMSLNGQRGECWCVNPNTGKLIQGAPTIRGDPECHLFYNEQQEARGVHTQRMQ
Sequence of UniProt Q9BU23 (Q9BU23 whole entry, looked up): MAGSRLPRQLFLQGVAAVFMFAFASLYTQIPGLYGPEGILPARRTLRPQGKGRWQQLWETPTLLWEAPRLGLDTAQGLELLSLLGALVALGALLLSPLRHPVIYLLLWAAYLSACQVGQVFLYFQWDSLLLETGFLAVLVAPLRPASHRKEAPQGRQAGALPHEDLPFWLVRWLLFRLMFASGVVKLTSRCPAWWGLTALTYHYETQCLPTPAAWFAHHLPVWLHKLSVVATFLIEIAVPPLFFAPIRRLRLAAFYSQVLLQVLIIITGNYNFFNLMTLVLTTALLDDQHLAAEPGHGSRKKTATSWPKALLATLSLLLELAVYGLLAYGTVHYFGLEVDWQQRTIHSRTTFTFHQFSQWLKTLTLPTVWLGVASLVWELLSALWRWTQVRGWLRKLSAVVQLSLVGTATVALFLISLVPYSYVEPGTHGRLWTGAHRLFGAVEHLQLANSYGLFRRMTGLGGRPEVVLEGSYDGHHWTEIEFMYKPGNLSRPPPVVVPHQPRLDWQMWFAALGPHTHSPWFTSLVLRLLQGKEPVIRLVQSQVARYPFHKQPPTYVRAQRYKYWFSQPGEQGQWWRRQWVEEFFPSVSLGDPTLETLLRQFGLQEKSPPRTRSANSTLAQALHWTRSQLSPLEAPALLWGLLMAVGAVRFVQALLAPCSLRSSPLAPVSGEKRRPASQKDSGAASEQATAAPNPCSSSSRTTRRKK
Sequence of UniProt Q16891 (Q16891 whole entry, looked up): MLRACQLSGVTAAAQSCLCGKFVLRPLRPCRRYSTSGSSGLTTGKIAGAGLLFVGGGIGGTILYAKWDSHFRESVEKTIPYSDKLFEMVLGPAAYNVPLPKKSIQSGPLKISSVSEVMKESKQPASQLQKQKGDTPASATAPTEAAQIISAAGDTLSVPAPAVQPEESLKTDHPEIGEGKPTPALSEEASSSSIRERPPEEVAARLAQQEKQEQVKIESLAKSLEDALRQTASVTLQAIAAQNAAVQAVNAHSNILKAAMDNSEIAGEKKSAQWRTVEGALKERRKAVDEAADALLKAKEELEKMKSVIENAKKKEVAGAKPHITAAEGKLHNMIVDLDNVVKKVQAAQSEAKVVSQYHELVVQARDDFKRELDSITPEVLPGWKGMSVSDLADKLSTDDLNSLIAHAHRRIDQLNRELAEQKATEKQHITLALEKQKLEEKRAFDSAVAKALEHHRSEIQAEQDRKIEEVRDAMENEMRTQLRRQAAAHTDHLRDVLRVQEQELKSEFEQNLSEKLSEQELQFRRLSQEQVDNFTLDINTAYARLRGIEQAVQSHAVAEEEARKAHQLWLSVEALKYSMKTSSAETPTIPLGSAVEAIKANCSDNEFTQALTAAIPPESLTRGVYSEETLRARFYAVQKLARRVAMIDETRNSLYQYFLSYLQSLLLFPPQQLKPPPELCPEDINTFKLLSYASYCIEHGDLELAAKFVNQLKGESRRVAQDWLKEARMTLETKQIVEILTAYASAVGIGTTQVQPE
Sequence of UniProt Q07666 (Q07666 whole entry, looked up): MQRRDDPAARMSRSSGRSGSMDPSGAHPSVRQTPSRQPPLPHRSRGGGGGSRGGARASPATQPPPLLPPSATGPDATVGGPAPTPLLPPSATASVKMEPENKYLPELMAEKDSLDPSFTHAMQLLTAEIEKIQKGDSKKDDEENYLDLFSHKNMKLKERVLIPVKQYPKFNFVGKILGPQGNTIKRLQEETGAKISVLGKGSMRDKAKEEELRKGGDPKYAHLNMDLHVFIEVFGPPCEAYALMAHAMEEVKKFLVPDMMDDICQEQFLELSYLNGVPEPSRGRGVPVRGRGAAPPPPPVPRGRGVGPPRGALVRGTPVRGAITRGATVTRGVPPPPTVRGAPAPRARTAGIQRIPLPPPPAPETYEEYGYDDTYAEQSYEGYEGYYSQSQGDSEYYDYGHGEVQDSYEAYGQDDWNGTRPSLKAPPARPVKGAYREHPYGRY
Sequence of UniProt Q9HCC0 (Q9HCC0 whole entry, looked up): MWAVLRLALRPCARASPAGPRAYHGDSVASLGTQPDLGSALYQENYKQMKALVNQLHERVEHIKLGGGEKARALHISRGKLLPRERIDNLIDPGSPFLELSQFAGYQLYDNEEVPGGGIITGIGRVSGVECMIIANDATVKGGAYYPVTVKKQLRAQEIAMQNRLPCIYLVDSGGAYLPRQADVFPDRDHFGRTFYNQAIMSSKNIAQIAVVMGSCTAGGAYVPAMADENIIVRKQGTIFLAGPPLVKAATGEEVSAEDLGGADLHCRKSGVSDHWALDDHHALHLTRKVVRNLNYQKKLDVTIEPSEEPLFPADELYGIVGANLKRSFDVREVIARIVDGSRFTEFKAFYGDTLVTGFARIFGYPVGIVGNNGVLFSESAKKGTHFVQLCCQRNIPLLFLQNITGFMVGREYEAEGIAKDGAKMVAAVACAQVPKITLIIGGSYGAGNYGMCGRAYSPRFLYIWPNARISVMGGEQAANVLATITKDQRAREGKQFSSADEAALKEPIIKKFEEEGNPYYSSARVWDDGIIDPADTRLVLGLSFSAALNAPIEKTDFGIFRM
Sequence of UniProt Q14653 (Q14653 whole entry, looked up): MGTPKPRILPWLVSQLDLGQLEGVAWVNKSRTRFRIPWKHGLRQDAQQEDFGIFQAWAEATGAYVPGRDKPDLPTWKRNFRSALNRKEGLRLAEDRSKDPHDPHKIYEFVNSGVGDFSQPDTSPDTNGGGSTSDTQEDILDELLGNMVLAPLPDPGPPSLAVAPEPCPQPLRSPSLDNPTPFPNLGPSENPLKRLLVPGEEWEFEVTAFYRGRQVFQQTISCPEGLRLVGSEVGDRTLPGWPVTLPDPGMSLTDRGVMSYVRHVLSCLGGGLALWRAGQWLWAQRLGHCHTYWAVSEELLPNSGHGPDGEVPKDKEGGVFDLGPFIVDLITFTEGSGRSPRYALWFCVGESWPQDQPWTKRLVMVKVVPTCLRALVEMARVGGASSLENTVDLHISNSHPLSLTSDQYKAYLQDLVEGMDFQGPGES
Sequence of UniProt P14174 (P14174 whole entry, looked up): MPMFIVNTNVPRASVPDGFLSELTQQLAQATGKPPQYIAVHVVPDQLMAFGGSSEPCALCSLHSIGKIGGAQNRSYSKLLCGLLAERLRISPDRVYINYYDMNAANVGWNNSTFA
Sequence of UniProt Q96EK5 (Q96EK5 whole entry, looked up): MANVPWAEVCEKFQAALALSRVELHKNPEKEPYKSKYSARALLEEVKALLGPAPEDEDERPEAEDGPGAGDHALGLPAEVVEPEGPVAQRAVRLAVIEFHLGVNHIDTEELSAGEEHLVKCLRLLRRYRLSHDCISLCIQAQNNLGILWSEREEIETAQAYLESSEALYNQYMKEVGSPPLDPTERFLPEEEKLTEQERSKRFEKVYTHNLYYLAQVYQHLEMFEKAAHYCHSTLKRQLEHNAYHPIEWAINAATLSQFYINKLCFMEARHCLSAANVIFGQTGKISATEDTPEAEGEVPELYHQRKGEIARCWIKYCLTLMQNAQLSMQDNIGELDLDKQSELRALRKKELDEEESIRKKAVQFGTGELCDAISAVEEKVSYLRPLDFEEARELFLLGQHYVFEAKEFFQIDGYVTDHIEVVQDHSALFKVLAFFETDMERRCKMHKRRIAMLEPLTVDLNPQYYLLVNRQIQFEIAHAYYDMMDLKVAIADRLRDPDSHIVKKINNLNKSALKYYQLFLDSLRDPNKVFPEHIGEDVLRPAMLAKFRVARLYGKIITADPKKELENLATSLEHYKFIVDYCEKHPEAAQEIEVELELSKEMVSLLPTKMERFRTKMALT
Sequence of UniProt P01130 (P01130 whole entry, looked up): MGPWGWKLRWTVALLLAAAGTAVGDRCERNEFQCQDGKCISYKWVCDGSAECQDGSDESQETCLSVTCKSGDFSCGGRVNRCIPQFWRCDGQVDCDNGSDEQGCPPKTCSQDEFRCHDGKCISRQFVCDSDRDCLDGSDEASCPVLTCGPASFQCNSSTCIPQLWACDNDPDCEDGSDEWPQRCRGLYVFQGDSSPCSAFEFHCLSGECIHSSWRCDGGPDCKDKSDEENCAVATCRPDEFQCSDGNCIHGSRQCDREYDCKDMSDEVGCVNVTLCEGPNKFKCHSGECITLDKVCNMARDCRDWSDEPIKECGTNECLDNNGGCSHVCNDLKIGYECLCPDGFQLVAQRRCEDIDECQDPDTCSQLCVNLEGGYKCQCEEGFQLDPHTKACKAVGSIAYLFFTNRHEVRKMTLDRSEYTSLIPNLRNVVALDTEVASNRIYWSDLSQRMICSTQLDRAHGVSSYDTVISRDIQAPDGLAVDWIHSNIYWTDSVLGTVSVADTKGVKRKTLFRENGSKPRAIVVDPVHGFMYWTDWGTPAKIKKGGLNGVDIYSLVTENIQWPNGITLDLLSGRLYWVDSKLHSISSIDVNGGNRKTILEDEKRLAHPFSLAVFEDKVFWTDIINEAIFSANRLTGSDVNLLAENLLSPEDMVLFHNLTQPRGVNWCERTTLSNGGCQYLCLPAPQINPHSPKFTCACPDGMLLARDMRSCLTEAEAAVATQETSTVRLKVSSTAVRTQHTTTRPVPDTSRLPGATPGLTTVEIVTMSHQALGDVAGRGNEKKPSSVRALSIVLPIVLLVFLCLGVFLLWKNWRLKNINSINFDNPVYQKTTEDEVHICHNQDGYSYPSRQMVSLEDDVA

| Target | log2 fold change [1] | log2 fold change (volasertib) | log2 fold change [2] | log2 fold change (epoxomicin) | log2 fold change [3] | log2 fold change [4] | log2 fold change [5] | log2 fold change (rosiglitazone) | log2 fold change [6] | log2 fold change [7] |
| --- | --- | --- | --- | --- | --- | --- | --- | --- | --- | --- |
| LIMD1 (UniProt Q9UGP4) | -0.055 | -0.245 (active) | 0.042 | -0.018 | 0.026 | 0.002 | 0.015 | 0.064 | -0.028 | -0.043 |
| LIAS (UniProt O43766) | 0.051 | 0.055 | -0.021 | -0.011 | 0.027 | -0.044 | -0.043 | 0.003 | -0.052 | 0.057 |
| KHDC4 (UniProt Q7Z7F0) | -0.063 | -0.236 (active) | 0.107 | 0.036 | -0.045 | -0.057 | 0.137 | 0.035 | 0.071 | -0.014 |
| LNPEP (UniProt Q9UIQ6) | 0.004 | -0.182 | -0.016 | 0.014 | 0.016 | -0.02 | 0.012 | 0.016 | -0.025 | 0.024 |
| LDLR (UniProt P01130) | -0.135 | -0.176 | -0.028 | 0.031 | -0.007 | 0.058 | -0.059 | 0.009 | -0.004 | 0.064 |
| MAP2K1 (UniProt Q02750) | -0.017 | -0.058 | 0.024 | 0.053 | -0.006 | -0.092 | 0.032 | 0.029 | -0.06 | -0.113 |
| IWS1 (UniProt Q96ST2) | 0.048 | 0.034 | 0.029 | 0.006 | -0.14 | 0.021 | 0.046 | 0.029 | 0 | -0.054 |
| IRF3 (UniProt Q14653) | -0.05 | -0.1 | -0.052 | -0.035 | -0.02 | -0.037 | 0.018 | 0.024 | -0.024 | -0.045 |
| ILF2 (UniProt Q12905) | 0.277 | 0.281 | 0.029 | -0.186 | -0.018 | 0.2 | -0.053 | -0.099 | 0.16 | 0.352 |
| IGFBP2 (UniProt P18065) | -0.319 | -0.614 | -0.167 | -0.707 | -0.275 | 0.158 | 0.003 | 0.083 | 0.323 | -0.638 |
| MAP3K4 isoform 2 (UniProt Q9Y6R4) | 0.141 | 0.398 (active) | -0.013 | 0.007 | 0 | -0.519 (active) | 0.013 | 0.018 | -0.018 | 0.024 |
| MAGI1 (UniProt Q96QZ7) | 0.041 | 0.031 | 0.026 | -0.045 | 0.005 | 0.012 | -0.041 | 0.016 | 0.014 | -0.011 |
| MIF (UniProt P14174) | 0.025 | 0.021 | -0.096 | 0.454 (active) | 0.015 | 0.081 | 0.025 | -0.012 | -0.038 | 0.211 |
| KCTD10 (UniProt Q9H3F6) | 0.046 | 0.022 | 0.055 | -0.019 | 0 | -0.01 | 0.023 | 0.04 | 0.003 | 0.257 (active) |
| MIEF1 (UniProt L0R8F8) | -0.028 | -0.076 | -0.106 | 0.022 | 0.017 | -0.065 | -0.018 | -0.019 | -0.028 | -0.021 |
| IGF2R (UniProt P11717) | -1.09 (active) | -0.875 (active) | -0.033 | 0.002 | 0.018 | -0.013 | -0.023 | -0.024 | -0.013 | -0.607 (active) |
| ILK (UniProt Q13418) | 0.033 | 0.064 | 0.035 | -0.04 | -0.037 | -0.052 | -0.006 | 0.051 | 0.125 | -0.191 |
| KHDRBS1 (UniProt Q07666) | 0.148 | 0.106 | 0.074 | -0.029 | 0.016 | -0.096 | -0.007 | -0.028 | -0.04 | 0.116 |
| KIFBP (UniProt Q96EK5) | -0.007 | -0.333 (active) | 0.11 | -0.035 | -0.036 | 0.017 | 0.038 | 0.11 | 0.095 | -0.046 |
| MED16 (UniProt Q9Y2X0) | 0.128 | 0.101 | 0.004 | -0.262 | -0.002 | 0.031 | 0.086 | 0.05 | 0.087 | 0.06 |
| ME2 (UniProt P23368) | 0.164 | 0.445 (active) | 0.006 | 0.108 | -0.012 | -0.015 | -0.002 | 0.016 | -0.02 | 0.145 |
| IMMT isoform 4 (UniProt Q16891) | -0.131 | -0.099 | 0.013 | 0.035 | 0.015 | -0.004 | 0.002 | 0.002 | -0.047 | -0.325 (active) |
| MCCC2 (UniProt Q9HCC0) | 0.003 | 0.038 | -0.032 | -0.018 | -0.007 | -0.013 | 0.003 | 0.012 | -0.031 | 0.027 |
| METTL18 (UniProt O95568) | 0.02 | -0.159 | 0.032 | -0.058 | 0.08 | 0 | 0.006 | 0.062 | 0.005 | 0.015 |
| MAP4K4 isoform 3 (UniProt O95819) | -0.082 | -0.316 (active) | 0.011 | 0.047 | 0.017 | -0.184 | 0.012 | 0.058 | 0.001 | -0.299 (active) |
| INPP1 (UniProt P49441) | 0.011 | -0.042 | 0.028 | 0.052 | 0.005 | -0.011 | -0.047 | 0.002 | 0.014 | -0.296 (active) |
| LMF2 (UniProt Q9BU23) | -0.109 | -0.332 (active) | -0.027 | 0 | -0.053 | 0.12 | -0.017 | 0.039 | -0.007 | -0.035 |
| MARK3 (UniProt P27448) | -0.057 | -0.078 | 0.097 | 0.019 | -0.03 | -0.019 | 0.055 | 0.049 | 0.051 | -0.549 (active) |

From the supplement of paper PMC10849652
